Source: the OligoGym collection

What follows are sequences tested against YIPF6 (assay: pooled miR-30 sensor sort-seq; sequence = guide strand). Conditions: shRNA.
Note: reference of the scale not given here.

| Sequence | sensor-assay potency score (higher = more potent) |
| --- | --- |
| TCTCTTTGCAGCATTAATGCGA | -0.247 |
| TAAACAGCTAGGGCTCTGCGGT | -0.877 |
| TTGAGGGTGATGGTAACTGCAC | -0.917 |
| TTACAGGTCCTGGATCAGCCAA | -1.45 |
| TTTCACTATCTGCAGAGTCTCT | -0.747 |
| TTTGAGTTGAGGGTGATGGTAA | -0.386 |
| TCACTATCTGCAGAGTCTCTTT | -0.696 |
| TTTAGATCACGCATGATGGTAT | 0.00293 |
| TATCTGCAGAGTCTCTTTGCAG | -1.39 |
| TAGGAATGGTGATTTCTCCTTC | 0.33 |
| TTTTAGATCACGCATGATGGTA | -0.619 |
| TTGTGAGATGGATATATCTGAA | -0.839 |

These sequences were tested against YJEFN3 in the same assay as above. Conditions: shRNA.

| Sequence | sensor-assay potency score (higher = more potent) |
| --- | --- |
| ATGACCGCACAGCTCCACGAGC | -1.82 |
| TGTCCATCTTCTCGCACTGGGT | -1.09 |
| TTAATGAGCTGCACCTCAGTGG | 0.0127 |
| ATGTCCATCTTCTCGCACTGGG | -1.01 |
| TTGAGCGTGGCCAGCGCGCGGG | -0.949 |
| AATCGCTGCCGGTCTCTGCGTC | -0.877 |
| ATAGGCTTCGTTAATGAGCTGC | 0.277 |
| ATGGACAGCAGCTTGAGCGTGG | 0.0409 |
| TCATCGGGCACGAACCTGCCGG | -1.06 |
| TCCATCTTCTCGCACTGGGTGG | -1.52 |
| TAGCATGACCGCACAGCTCCAC | -0.593 |
| TTCGTTAATGAGCTGCACCTCA | -0.35 |
